Experimental data published in the supplement of paper PMC11732987, “Enantioselective OTUD7B fragment discovery through chemoproteomics screening and high-throughput optimisation” (Communications Chemistry, 2025).

Key:
Assay in all cases: log2 ratio of Biotin-Ahx-Ub-VS probe labelling (fragment/DMSO); higher = less target engagement (more negative = stronger competition), active = hit call of the paper (q ≤ 0.05, log2 ratio ≤ -1)
Conditions in all cases: compound concentration: 200 uM; treatment time: 3 h
USP19 = molecular target: T1, USP19 (UniProt O94966)
T1 sequence (whole entry): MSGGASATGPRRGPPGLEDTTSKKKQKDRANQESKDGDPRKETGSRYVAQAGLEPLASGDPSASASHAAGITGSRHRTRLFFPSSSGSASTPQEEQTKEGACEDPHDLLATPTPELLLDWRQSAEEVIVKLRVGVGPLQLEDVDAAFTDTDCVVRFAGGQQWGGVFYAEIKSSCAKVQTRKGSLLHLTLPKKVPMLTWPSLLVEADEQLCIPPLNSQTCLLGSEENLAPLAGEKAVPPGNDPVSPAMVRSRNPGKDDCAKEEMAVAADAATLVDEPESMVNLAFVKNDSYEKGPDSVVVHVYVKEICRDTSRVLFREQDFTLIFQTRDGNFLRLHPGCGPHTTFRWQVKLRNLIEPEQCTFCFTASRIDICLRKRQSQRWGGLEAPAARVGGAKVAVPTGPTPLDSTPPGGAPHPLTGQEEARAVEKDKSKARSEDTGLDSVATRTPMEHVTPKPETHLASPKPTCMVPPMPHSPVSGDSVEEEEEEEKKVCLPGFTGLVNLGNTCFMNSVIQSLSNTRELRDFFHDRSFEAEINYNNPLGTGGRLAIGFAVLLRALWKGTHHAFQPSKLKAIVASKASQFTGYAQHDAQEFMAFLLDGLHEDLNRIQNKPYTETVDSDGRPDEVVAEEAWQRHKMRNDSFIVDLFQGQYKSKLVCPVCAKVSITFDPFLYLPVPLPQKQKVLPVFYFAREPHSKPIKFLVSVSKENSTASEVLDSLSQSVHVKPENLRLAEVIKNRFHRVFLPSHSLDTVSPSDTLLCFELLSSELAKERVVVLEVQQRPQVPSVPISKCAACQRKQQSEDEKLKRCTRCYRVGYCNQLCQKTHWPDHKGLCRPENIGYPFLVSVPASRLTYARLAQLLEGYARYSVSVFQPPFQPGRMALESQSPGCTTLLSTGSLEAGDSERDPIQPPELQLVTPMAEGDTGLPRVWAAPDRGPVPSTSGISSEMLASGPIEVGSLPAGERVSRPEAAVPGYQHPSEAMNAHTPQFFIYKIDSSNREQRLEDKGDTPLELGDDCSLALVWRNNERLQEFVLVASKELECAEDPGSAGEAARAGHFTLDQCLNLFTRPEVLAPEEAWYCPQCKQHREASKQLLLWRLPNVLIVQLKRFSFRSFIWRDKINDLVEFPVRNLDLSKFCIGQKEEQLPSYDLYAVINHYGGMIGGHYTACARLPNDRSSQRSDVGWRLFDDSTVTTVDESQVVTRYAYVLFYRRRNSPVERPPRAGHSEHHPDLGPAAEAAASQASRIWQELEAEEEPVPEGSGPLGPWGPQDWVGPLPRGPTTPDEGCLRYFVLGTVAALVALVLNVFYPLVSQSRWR
Summary of the method: (§1)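 Values give the average log2 ratio of fragment to vehicle, assessed by unpaired t-test on global-median-normalised Spectronaut label-free quantities. Proteins needed ≥2 unique peptides. HEK293T lysate (495 µg per sample) was treated in triplicate with fragment at 200 µM or vehicle for 3 h and then with Biotin-Ahx-Ub-VS at 0.5 µM final for 1 h. Labelled DUBs were NeutrAvidin-enriched, digested and run by diaPASEF LC-MS/MS.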

USP22 = molecular target: T2, USP22 (UniProt Q9UPT9)
T2 sequence (whole entry): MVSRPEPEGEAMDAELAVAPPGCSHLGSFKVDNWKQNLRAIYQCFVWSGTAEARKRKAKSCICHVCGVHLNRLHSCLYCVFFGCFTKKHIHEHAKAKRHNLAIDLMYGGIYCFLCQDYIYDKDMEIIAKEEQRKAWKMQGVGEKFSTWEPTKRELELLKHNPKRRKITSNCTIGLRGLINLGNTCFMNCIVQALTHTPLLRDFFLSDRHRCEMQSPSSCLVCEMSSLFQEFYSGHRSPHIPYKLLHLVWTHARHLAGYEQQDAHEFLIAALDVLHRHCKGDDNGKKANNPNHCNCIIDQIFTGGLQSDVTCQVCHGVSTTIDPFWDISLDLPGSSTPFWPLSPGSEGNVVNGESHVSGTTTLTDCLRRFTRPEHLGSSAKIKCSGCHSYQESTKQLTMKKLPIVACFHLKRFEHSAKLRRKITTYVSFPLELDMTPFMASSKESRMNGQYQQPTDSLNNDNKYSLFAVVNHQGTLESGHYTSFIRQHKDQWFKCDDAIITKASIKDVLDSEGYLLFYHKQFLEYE
Summary of the method: as §1

USP24 = USP24 (UniProt Q9UPU5)
Summary of the method: as §1

USP25 = molecular target: T3, USP25 (UniProt Q9UHP3)
T3 sequence (whole entry): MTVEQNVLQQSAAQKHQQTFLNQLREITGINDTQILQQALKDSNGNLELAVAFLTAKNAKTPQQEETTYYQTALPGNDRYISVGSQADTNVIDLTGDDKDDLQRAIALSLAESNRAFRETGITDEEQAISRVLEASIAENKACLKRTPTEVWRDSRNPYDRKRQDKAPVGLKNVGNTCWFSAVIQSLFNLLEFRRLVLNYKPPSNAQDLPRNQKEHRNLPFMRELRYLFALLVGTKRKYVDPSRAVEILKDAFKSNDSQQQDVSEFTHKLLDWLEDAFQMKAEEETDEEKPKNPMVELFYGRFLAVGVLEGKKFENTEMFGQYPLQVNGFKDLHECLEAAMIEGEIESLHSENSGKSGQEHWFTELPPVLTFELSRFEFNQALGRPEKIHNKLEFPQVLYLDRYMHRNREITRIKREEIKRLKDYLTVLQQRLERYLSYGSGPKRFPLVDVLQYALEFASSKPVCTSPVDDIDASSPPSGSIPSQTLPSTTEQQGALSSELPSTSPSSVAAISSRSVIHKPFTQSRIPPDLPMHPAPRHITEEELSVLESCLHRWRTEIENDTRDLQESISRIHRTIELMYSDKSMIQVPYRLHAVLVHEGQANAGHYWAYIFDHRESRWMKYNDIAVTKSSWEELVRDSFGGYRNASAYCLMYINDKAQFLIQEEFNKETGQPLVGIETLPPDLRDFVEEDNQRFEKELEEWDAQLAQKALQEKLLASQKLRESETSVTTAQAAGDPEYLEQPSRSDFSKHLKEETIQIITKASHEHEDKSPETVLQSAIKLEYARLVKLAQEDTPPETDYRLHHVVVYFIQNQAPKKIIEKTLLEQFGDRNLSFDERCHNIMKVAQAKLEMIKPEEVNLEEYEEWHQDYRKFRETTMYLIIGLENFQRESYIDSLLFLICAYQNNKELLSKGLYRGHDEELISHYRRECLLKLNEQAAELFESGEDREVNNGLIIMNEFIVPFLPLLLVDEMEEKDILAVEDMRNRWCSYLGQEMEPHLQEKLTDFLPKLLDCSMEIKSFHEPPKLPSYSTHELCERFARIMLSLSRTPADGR
Summary of the method: as §1

USP28 = molecular target: T4, USP28 (UniProt Q96RU2)
T4 sequence (whole entry): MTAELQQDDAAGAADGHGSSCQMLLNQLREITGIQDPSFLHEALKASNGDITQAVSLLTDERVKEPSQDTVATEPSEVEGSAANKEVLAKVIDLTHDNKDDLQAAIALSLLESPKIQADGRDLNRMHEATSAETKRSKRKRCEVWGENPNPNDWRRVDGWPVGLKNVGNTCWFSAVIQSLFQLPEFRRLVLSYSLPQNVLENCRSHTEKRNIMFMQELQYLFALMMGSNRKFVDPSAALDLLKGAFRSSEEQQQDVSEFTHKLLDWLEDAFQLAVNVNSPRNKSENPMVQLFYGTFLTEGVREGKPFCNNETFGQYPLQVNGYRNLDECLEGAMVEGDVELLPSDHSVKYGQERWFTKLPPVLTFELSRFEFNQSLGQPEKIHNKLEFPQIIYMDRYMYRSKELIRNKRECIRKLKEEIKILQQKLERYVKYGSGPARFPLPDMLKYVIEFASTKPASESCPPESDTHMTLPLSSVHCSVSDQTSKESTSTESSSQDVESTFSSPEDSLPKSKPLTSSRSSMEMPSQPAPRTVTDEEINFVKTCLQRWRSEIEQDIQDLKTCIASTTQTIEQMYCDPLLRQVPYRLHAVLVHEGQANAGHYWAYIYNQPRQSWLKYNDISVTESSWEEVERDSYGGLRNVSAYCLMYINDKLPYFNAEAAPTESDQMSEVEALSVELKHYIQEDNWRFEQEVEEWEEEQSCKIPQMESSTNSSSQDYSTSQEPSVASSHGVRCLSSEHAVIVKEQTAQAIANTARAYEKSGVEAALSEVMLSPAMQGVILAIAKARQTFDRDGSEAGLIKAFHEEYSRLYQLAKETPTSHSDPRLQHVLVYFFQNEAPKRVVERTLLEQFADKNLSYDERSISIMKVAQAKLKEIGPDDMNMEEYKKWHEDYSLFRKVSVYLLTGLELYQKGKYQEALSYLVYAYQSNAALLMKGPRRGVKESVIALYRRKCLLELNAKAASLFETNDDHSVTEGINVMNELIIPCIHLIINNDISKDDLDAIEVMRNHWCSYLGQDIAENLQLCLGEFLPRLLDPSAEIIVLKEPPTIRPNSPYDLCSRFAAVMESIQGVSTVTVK
Summary of the method: as §1

Measured: log2 ratio of Biotin-Ahx-Ub-VS probe labelling

Chain of USP24 (Q9UPU5 whole entry): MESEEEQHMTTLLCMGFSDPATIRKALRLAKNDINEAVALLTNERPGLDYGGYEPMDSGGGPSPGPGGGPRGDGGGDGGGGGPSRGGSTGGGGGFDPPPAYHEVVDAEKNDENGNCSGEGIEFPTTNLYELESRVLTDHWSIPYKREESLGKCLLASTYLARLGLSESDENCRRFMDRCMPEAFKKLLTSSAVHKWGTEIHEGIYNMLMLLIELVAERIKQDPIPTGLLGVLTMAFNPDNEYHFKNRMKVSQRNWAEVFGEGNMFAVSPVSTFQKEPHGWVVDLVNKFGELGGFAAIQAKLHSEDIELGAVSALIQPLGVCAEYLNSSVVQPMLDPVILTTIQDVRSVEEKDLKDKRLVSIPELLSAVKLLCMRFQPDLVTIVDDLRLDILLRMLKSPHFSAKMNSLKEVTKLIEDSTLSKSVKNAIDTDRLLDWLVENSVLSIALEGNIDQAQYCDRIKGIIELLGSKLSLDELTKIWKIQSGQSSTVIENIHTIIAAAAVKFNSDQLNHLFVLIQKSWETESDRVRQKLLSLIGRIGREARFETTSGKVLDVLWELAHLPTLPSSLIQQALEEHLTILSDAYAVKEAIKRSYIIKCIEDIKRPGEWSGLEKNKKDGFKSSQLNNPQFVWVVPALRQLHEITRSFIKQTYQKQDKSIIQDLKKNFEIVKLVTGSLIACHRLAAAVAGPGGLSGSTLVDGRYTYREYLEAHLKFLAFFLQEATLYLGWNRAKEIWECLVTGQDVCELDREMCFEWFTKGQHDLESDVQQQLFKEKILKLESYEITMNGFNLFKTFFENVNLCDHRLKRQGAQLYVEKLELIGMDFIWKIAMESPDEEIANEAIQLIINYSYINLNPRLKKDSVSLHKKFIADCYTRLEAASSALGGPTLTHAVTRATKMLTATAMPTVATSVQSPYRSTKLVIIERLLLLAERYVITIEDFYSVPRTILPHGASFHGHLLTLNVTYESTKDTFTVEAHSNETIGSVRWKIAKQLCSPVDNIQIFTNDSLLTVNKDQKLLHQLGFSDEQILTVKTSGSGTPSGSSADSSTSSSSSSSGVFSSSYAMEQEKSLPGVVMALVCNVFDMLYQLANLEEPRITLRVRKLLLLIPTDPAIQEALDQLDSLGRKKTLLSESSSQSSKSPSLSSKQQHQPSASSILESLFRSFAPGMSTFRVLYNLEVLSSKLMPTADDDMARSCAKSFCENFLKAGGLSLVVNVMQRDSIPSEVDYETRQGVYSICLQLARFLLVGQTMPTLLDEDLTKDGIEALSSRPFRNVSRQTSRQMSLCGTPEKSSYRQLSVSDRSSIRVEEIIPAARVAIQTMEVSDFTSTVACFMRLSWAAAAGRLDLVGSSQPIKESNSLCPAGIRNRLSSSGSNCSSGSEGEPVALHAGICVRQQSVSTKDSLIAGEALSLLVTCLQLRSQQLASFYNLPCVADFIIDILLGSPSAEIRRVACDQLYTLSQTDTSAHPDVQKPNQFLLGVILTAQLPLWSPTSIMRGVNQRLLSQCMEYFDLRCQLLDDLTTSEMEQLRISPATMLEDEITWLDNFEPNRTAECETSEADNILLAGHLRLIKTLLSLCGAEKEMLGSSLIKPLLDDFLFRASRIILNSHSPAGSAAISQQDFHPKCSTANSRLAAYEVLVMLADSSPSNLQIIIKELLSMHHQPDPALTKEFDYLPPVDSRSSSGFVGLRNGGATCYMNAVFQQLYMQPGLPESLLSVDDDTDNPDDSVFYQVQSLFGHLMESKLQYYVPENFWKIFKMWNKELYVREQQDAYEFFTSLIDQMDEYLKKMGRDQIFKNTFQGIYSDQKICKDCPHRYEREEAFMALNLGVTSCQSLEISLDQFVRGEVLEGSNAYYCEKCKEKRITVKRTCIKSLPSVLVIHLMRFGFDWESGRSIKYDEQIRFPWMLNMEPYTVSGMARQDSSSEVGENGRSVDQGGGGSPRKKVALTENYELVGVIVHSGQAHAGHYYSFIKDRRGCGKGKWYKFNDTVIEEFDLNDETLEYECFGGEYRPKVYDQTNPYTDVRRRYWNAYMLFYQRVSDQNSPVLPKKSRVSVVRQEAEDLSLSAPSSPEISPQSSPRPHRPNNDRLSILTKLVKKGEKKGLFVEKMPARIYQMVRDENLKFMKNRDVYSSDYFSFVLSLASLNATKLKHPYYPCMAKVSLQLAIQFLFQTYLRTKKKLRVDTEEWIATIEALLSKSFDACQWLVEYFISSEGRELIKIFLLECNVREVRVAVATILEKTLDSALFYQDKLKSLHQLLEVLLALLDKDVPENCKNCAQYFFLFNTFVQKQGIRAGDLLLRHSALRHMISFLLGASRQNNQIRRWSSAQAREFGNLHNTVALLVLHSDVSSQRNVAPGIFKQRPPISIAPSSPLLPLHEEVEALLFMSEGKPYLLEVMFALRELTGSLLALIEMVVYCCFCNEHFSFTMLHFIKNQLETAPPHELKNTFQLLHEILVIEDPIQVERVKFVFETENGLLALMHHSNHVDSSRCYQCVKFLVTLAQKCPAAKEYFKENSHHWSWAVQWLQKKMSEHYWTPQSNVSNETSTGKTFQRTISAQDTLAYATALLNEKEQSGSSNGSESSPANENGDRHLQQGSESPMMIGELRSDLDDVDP

O=C(CCl)Nc1ccc(F)cc1Cl
inactive: USP19 -0.2 | USP22 -0.0369 | USP24 -0.832 | USP25 -0.414 | USP28 -0.873
